Lassa entry inh – Lassa virus entry inhibition; AID 540256; Potency, µM (doses to about 37.9 µM), for inactives: top-dose activity change, negative = inhibition, hits mostly inhibitors; Lassa virus pseudotype entry inhibition, cell reporter; actives 1.2% (n = 300,000); calls by dose curve; tested in HEK293 cells; also: potency is read from the fitted curve at half-maximal effect; nearly all actives have a fitted effect of over 50% in size
FMDV antiviral – foot and mouth disease virus antiviral activity | actives 1.2% (n = 410,000) | Potency, µM (top dose mostly 57.9 µM), for the others: at the highest dose activity change, negative = inhibition, actives largely listed as inhibitors | FMDV antiviral cell-based qHTS; calls by dose curve; tested in HEK293T cells; also: read-out not given here; potency is read from the fitted curve at half-maximal effect; nearly all actives have a fitted effect of over 45% in size
Marburg entry inh – blocks Marburg virus binding to or entry into cells. Marburg virus pseudotyped entry inhibition, cell reporter. Potency, µM (doses to about 37.8 µM), without a hit: top-dose activity change, negative = inhibition, actives largely listed as inhibitors. actives 1.8% (n = 300,000); calls by dose curve; tested in HEK293 cells; also: potency is read from the fitted curve at half-maximal effect
Giardia FBPA inh – Giardia lamblia aldolase inhibition; A8B2U2; purified Giardia FBPA; Potency, µM (series often up to 59.6 µM), for the others: at the top dose activity, negative = inhibition, actives largely listed as inhibitors; actives 0.71% (n = 290,000); AID 2451; also: potency is read from the fitted curve at half-maximal effect; nearly all actives have a fitted effect of over 55% in size
Target sequence (A8B2U2 whole entry, looked up): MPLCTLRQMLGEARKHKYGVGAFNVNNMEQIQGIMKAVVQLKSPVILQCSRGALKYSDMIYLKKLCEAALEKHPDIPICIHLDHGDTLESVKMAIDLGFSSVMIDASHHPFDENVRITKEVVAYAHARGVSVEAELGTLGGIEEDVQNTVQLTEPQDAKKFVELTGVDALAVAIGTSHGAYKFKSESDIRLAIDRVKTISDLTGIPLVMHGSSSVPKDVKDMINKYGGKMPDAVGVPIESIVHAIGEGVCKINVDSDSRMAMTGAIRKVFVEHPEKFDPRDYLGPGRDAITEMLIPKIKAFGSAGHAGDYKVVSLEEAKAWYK
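40 nM FBPA preincubated 10 min at RT with compound (up to 57.5 uM final), then substrate plus GAPDH/TPI/NAD/arsenate coupling and diaphorase/resazurin added. Fluorescence read after 20 min at RT, 525/598 nm.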
HCV inhibitor – HCV inhibition; Huh7.5.1 HCVcc-Cre infection, luciferase reporter, 44 h; AID 651820; Potency, µM (doses to about 41.8 µM), inactives show at the highest dose activity change, negative = inhibition, hits mostly inhibitors; actives 3.4% (n = 340,000); also: potency is read from the fitted curve at half-maximal effect
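Compounds are dispensed onto cells plated 4 h earlier at 1,000 per well, with HCVcc-Cre virus (about 0.5 moi) added next. Following 44 h of culture, luminescent signal is measured for 15 sec after 15 min with substrate at room temperature.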
HCMV inh – human cytomegalovirus inhibition. HFF cells, HCMV-luciferase reporter, 72 h; hits give low values. activity change, negative = inhibition, % at 57.5 µM. actives 4.5% (n = 410,000). AID 1259415; in the data active = activity change below about -60%; inconclusive = no clear call, values can overlap the other calls; inactive = above about -39%
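HFF cells seeded 16 h at 37C, treated with compounds, infected with luciferase-reporter HCMV at MOI 1 PFU/cell; luciferase read at 72 h post infection, normalized to buffer-only and Salinomycin controls.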
* marks the source's active call; other numbers are inactive results; ? = inconclusive; / = no result shown; + = active, no number; ! = not confirmed by another sample; [ ] = another dose, or the depositor's remark. An excerpt weighted towards active compounds, which were near 8.3% of everything screened. Unless noted, calls follow the shape of the dose curve; as a rule, active = well fitted curve in the direction sought with a large enough effect; inconclusive = small, poorly fitted or top-dose-only effect, or another doubt; inactive = no such curve, though single readings can be large; an effect the other way counts as inactive or inconclusive. % is scaled to controls: 0 for no effect and ±100 for the full control effect.

SMILES | Lassa entry inh | FMDV antiviral | Marburg entry inh | Giardia FBPA inh | HCV inhibitor | HCMV inh
O=C(c1ccc(Br)cc1)N1CCCC(c2nc(-c3cccs3)no2)C1 (centres undefined) | / | -3% | / | 2% | 9% | -4
Cc1nnc(N2CCN(c3ccc(Cl)cc3)CC2)c2c1nnn2Cc1ccc(F)cc1 | 23%[46.1 µM] | ? | 0%[46.1 µM] | / | / | 24
CCOc1ccccc1N1C(=O)NC(=O)/C(=C/c2ccc3c4c(cccc24)CC3)C1=O | -8% | 40µM* | 2% | -22% | 16% | 49
O=C(CCCO)NNc1c2ccccc2nc2ccccc12 | -5% | -3% | 8%[46.1 µM] | 6% | 1µM* | -21
Cc1ccc(C2CC(=O)Oc3ccc(O)cc32)cc1 (centres undefined) | / | / | / | 2%[89.2 µM] | / | /
COc1cc(/C=C/C(=O)c2ccc(C)cc2)ccc1OCC#N | 10µM* | ? | ? | -9% | ? | 0
O=C(Nc1cccnc1)c1ccc(C(=O)Nc2cccnc2)cc1 | 7% | -16% | -5%[46.1 µM] | 12% | -16% | -24
Cc1ccc(CNC(=O)c2ccc(CSCc3ccccc3Cl)o2)cc1 | -1%[46.1 µM] | 1% | / | / | / | 1
Cn1nnnc1SCCCNCc1ccccc1OCc1ccccc1Cl | -19%[46.1 µM] | -29% | ? | / | / | -63*
Cn1nnnc1Sc1ncnc2scc(-c3ccccc3C(F)(F)F)c12 | / | ? | / | / | / | -83*
CCS(=O)(=O)c1nc(S(=O)(=O)c2ccc(C)cc2)c(N2CCCC2)s1 | / | 20% | / | / | -27% | -30
Cc1ccc(N(CC(C)C)S(=O)(=O)c2nnc(NC(=O)c3cccs3)s2)cc1 | 14%[46.1 µM] | -11% | / | / | / | 14
COc1ccc2sc(-c3ccccc3OC)c(-c3ccc(O)cc3)c2c1 | / | -16% | / | / | ? | -34
CN=C1S/C(=C\c2cc(C)n(-c3ccccc3F)c2C)C(=O)N1C | ? | -11% | ? | -25% | ? | -66*
COc1ccc(CNC(=O)c2cc3c(=O)n(C)c4ccccc4c3n2C)c(OC)c1 | ? | 0% | -19%[46.1 µM] | / | / | -4
Cn1cnc([N+](=O)[O-])c1Sc1nc(N)nc2c1ncn2Cc1ccccc1 | -28% | 0% | ? | / | ? | -19
COc1ccc(OC)c(-n2c(=O)c3ccccc3c3ccccc3c2=O)c1 | -4% | 25µM* | -5% | -7% | 32% | 9
O=C1c2ccc3c4c(ccc(c24)C(=O)N1CCCCO)C(=O)N(CCCCO)C3=O | / | ? | / | ? | 7.1µM* | -100*
CCN1C(=O)C(=O)c2cc(C)ccc21 | / | -3% | / | / | -8% | 13
O=C1CCC[C@H]2C[C@@H](O)CC[C@]23CCCN13 | / | / | / | / | / | 15
COc1ccc2c(c1)-c1c(ssc1=S)C(C)(C)N2 | 2% | / | 5% | -10% | ? | -89*
CNC(=S)NCCc1ccccc1 | 10% | 7% | 6%[46.1 µM] | 5% | -10% | 9
C[C@H]1C=C2C=C[C@H](C)[C@H](CC[C@@H]3C[C@@H](O)CC(=O)O3)[C@H]2[C@@H](OC(=O)[C@@H](C)CCO)C1 | / | -23% | / | -7% | / | /
Cc1cc(SCC#N)n2nc(C)c(-c3ccccc3)c2n1 | -18% | -10% | -15% | 11% | ? | -73*
O=C(Cn1cc(SCc2ccc(Cl)cc2)c2ccccc21)N1CCCC1 | 11%[46.1 µM] | 2% | / | / | / | 42
SMILES | Lassa entry inh | FMDV antiviral | Marburg entry inh | Giardia FBPA inh | HCV inhibitor | HCMV inh
Cn1c(-c2ccc(F)cc2)cnc1NCc1cc2c(cc1[N+](=O)[O-])OCO2 | 14% | 5% | ? | ? | 13µM* | 12
CN(Cc1cnc2nc(N)nc(N)c2n1)c1ccc(C(=O)NC(CCC(=O)O)C(=O)O)c2ccccc12 (centres undefined) | ? | -18% | ? | / | -16% | -101*
O=C(NCCN1CCN(C(=O)c2ccc(Br)cc2)CC1)c1ccc(Br)cc1 | -21%[46.1 µM] | ? | -1%[46.1 µM] | 1% | ? | -66*
O=C(NCCc1c[nH]c2ccccc12)/C(=C\c1cccnc1)NC(=O)c1ccccc1Br | / | 3.5µM* | / | 9% | -15% | 6
Cc1cccc(OCCCCCN2CCOCC2)c1 | 4% | 28% | 9% | -21% | -29% | 49
CCOc1ccc(CCNC(=O)c2cccc(-n3c(C)nc4cccnc43)c2C)cc1 | -9%[46.1 µM] | 0% | / | / | / | ?
COc1cc(Cl)cc(/C=C/c2ccc3cccc(O)c3n2)c1OC | 0% | 19% | 1%[46.1 µM] | 30% | -9% | ?
Cc1ccc2onc(CC(=O)N(C)c3ccccc3)c2c1 | -27%[46.1 µM] | 14% | / | / | / | -5
CCOC(=O)c1ccc(N2C(=O)c3[nH]nc(-c4ccc(OC)cc4)c3C2c2cccc(O)c2)cc1 (centres undefined) | ? | 32µM* | ? | / | / | -107*
CCOC(=O)C1CCN(C(c2cccc(F)c2)c2c(O)cc(C)n(CCOC)c2=O)CC1 (centres undefined) | -10%[46.1 µM] | -19% | / | / | / | 12
Cc1nc2ccc(C(=O)N3CCc4c(cnc(C)c4CNC(=O)/C=C/c4cccs4)C3)cc2nc1C | / | 4% | / | / | / | /
COc1ccc(CC(=O)NC2CC(=O)N(c3cccc(F)c3)C2)cc1 (centres undefined) | 4%[46.1 µM] | -10% | / | / | / | ?
COC(=O)c1ccc(CSc2nnc(-c3ccncc3)o2)cc1 | ? | 7% | 14%[46.1 µM] | 7% | 15% | -68*
CCOC(=O)/C=C/[C@@H](CCC(=O)OC)NC(=O)C(F)(F)F | / | / | / | / | / | -16
COc1ccc(/C=C(\C#N)C(=O)NCCc2ccccc2)cc1OCc1ccccc1 | ? | -19% | 11µM* | -5% | ? | -14
Cc1cc(SCC(=O)c2ccc(O)c(O)c2)nc2ccccc12 | -4% | -19% | ? | -21% | ? | -70*
